# High-throughput results from PubChem BioAssay.
# Mito fusion act: mitochondrial division inhibition or fusion activation; S. cerevisiae fusion-defective mutant growth rescue, CellTiterGlo 48 h; Potency, µM (top dose mostly 46.1 µM), without a hit: at the highest dose growth rescue (activation), actives largely listed as activators; 0.23% of 320,000 active; AID 485298; further: % of control where 0% means no effect; nearly all actives have a fitted effect of over 45% in size
#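 Temperature-sensitive fusion-defective S. cerevisiae (e.g. fzo1-1, mgm1-5) were grown with compound in YPEG medium (3% ethanol, 3% glycerol) for 48 hours at 37C. Growth rescue was measured as viability by CellTiterGlo luminescence after 10 minutes at ambient.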
# GLS inhibitor: inhibitors of human glutaminase (GLS) | O94925 | GLS enzymatic activity, qHTS titration | Potency, µM (series often up to 45.5 µM), for the others: at the highest dose activity change, negative = inhibition, hits mostly inhibitors | 0.21% of 410,000 active; further: on the % scale 0 is the no-effect control and ±100 the full control effect
#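 Assay buffer: 45 mM KH2PO4 pH 8.2, 0.02% Tween-20. hKGA acts on L-glutamine (1 mM solution added); product glutamate is reported by an oxidase/peroxidase Amplex Red coupling, with fluorescence taken at baseline and 30 min.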
# KAT2A inh: GCN5L2 (KAT2A) acetyltransferase inhibition. Q92830. GCN5L2 HAT assay, ThioGlo1 CoA-SH fluorescence. Potency, µM (doses to about 58.9 µM), inactives show at the top dose activity change, negative = inhibition, actives largely listed as inhibitors. 0.21% of 390,000 active. AID 504327; further: on the % scale 0 is the no-effect control and ±100 the full control effect
#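 GCN5L2 (20nM final) in 50mM HEPES, 0.1mM EDTA pH 7.5, 0.01% Tween-20 was preincubated 15 min at room temperature with compound, then given ThioGlo1 (50uM), H3(1-25) peptide (75uM) and acetyl-CoA (70uM); CoA-thiol fluorescence (Ex340/Em540) was read at 0 and 20 min.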
# PLK1 PBD block: PLK1 (human) polo-box domain binding inhibition | Potency, µM, without a hit: max response, negative = inhibition, most hits filed as inhibitors | 2.8% of 360,000 active | Plk1 PBD binding of FITC phosphopeptide, fluorescence polarization; further: series mostly up to about 57 µM; on the % scale 0 is the no-effect control and ±100 the full control effect; nearly all actives have a fitted effect of over 65% in size
# PKM2 activator: PKM2 (human) enzyme activation; P14618; purified PKM2, Kinase-Glo ATP luminescence, activation; response scale: 0% is enzyme alone, no compound; Potency, µM (top dose mostly 57.5 µM), for the others: at the top dose activation, actives largely listed as activators; 0.34% of 260,000 active; further: on the % scale 0 is the no-effect control and ±100 the full control effect; nearly all actives have a fitted effect of over 55% in size
#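 Kinase-Glo luminescence reports ATP generated from ADP (0.1 mM) and PEP (0.5 mM) by purified hPK-M2 after 1 h at room temperature, pH 7.2 imidazole buffer; intermediate enzyme activity allows detecting inhibitors and activators.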
# VDR inhibitor: blocks the human vitamin D receptor. VDR-SRC2-3 peptide fluorescence polarization, 2 h. Potency, µM, for inactives: max response, negative = inhibition, most hits filed as inhibitors. 0.93% of 400,000 active; further: on the % scale 0 is the no-effect control and ±100 the full control effect
# Target sequence (P11473 whole entry, looked up): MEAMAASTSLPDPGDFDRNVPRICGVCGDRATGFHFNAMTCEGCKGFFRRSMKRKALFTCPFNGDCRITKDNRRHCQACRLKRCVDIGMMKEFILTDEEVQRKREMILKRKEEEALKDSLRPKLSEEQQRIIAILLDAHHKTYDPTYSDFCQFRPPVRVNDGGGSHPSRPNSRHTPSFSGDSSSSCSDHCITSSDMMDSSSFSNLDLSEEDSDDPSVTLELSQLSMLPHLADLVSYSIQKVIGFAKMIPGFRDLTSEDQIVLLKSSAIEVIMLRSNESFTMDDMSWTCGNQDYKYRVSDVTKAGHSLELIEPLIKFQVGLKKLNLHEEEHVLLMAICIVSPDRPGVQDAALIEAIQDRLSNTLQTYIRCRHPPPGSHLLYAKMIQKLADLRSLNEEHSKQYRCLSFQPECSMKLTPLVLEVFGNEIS
#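 Reagent solutions, kept cold and dark, are dispensed first; compounds are then pinned in at 23 nl, plates briefly spun, and incubated 2 h at ambient temperature. Inhibition of VDR–SRC2-3 peptide binding is read by fluorescence polarization.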
# An asterisk follows results filed as active; ? = inconclusive; / = no result given; ! = a repeat was not active; [ ] = dose if it differs, or a comment. This is a sample that favours compounds with a hit; in the whole collection about 3.4% have one here. The call rests on the fitted dose curve; in most records, active means well fitted curve in the direction sought with a large enough effect; inconclusive means small, poorly fitted or top-dose-only effect, or another doubt; inactive means no such curve, though single readings can be large; an effect the other way counts as inactive or inconclusive. Potency means the concentration at half of the fitted maximal effect.
SMILES,Mito fusion act,GLS inhibitor,KAT2A inh,PLK1 PBD block,PKM2 activator,VDR inhibitor
CSC1=NC=C(C#N)C2=NC(c3ccc(Cl)cc3)NN12 (stereo not drawn),/,12.6µM*,/,-19.4%,/,/
Cc1ccnc(N=O)c1,/,1.2%,-13.9%,10.6µM*,/,-22.8%
COc1ccc(S(=O)(=O)n2nc(OC(=O)c3ccccc3)cc2N)cc1,-6.9%,53.0%,-12.2%,-20.1%,3.2%,-13.5%
COc1ccc(Cn2nc(C(=O)O)c3ccccc3c2=O)cc1F,-1.8%,1.5%,-2.3%,2.4%,/,-5.2%
CCCCCn1nc(-c2ccccc2)c2nc3ccccc3nc21,-1.4%,-5.0%,?,21.2µM*,-6.5%,-17.4%
Fc1ccccc1-n1[nH]nnc1=S,-11.7%,-24.7%,/,?,-22.6%,44.7µM*
CCOC(=O)C1=CC[C@@H](c2ccccc2)N(S(=O)(=O)c2ccc(C)cc2)[C@H]1C#N,/,0.0%,/,6.7µM*,/,/
N#C/C(=C\c1cccc(Oc2ccccc2)c1)C(=O)N1CCOCC1,6.2%,0.0%,-4.3%,?,0.9%,44.7µM*
N#Cc1c[nH]n2c(NC3CCCC3)c(-c3ccc(Cl)cc3)nc12,/,?,-3.7%,/,/,11.7%
CCCCN(C)C(=O)C1CCCN(S(=O)(=O)c2ccc3c(c2)CC(C)N3C(=O)C2CC2)C1 (stereo not drawn),1.12µM*,4.8%,-5.8%,-0.3%,/,-3.5%
Cc1ccc(C)c(NC(=O)c2cnc3sc(N4CCOCC4)nn3c2=O)c1,/,6.0%,-14.2%,/,/,6.3%
O=C1ON=C(c2ccccc2)/C1=C\c1ccco1,-3.9%,26.4%,?,9.47µM*,3.3%,?
COC(=O)Cn1c(C)nc2ccccc21,-0.2%,0.3%,-3.6%,-2.3%,-3.3%,2.9%
O=c1[nH]c2ccccc2c(O)c1-[n+]1ccccc1,-4.6%,1.1%,-6.1%,-4.9%,-0.5%,-11.8%
O=C(NCc1ccco1)C(c1ccco1)N(Cc1cccs1)C(=O)Cn1nnc2ccccc21 (stereo not drawn),5.8%,9.6%,-1.8%,-9.4%,15.1%,-11.6%
Cc1ccc(-c2nc(CS(=O)(=O)CC(=O)NCCc3ccccc3)c(C)o2)cc1,/,-4.1%,-7.3%,/,/,-13.0%
O=C(O)c1ccccc1-c1ccccc1C(=O)Nc1ccc(-c2nc3cc(Cl)ccc3o2)cc1,5.8%,9.5%,-20.8%,21.2µM*,0.6%,-26.8%
COc1cc(C(=S)N2CCOCC2)cc(OC)c1OC(=O)c1ccc(F)cc1,-11.9%,-14.2%,-6.9%,11.9µM*,-15.2%,?
N[C@H](CO)Cc1cnc[nH]1,/,/,-11.3%[0.501 µM],/,/,-0.8%
Cc1oc(-c2ccc(Cl)cc2)nc1CN1CCCN(C(=O)c2ccco2)CC1,-4.0%,11.1%,-14.9%,-6.3%,-6.1%,7.3%
O=C(NCc1ccccc1)[C@]1(C(F)(F)F)C[C@H](CCC2CCCCC2)CCCO1,/,/,/,/,/,-16.3%
CCOc1ccc(N2C(=O)CC(N3CCc4ccccc43)C2=O)cc1 (stereo not drawn),-1.8%,-5.0%,-2.8%,-3.1%,6.7%,13.3%
Cc1[nH]c2ccccc2c1C(=O)CSc1ccc(Cl)cc1,-2.2%,?,-4.1%,11.9µM*,1.8%,?
N#Cc1ccc(OCc2c(-c3ccccc3)nnn2CC(=O)O)cc1,/,1.8%,/,-6.5%,/,/
O=S(=O)(N/N=C/c1ccccc1F)c1ccccc1,1.0%,-3.8%,-4.2%,15µM*,-0.6%,?
SMILES,Mito fusion act,GLS inhibitor,KAT2A inh,PLK1 PBD block,PKM2 activator,VDR inhibitor
Cc1cccc2c(N=O)c(O)[nH]c12,-0.1%,?,1.5%,3.77µM*,3.4%,?
Nc1cccc2c1C(=O)N(C(=O)c1ccco1)C2=O,1.2%,1.1%,-27.3%,-18.9%,-0.9%,-0.6%
O=c1cc(-c2ccccc2)oc2ccc(Cl)cc12,/,2.3%,/,0.1%,/,18.4%
CCC/C=C/C(C)O (stereo not drawn),/,/,/,/,/,1.9%
COc1cc(C(O)P(=O)(OCC(C)C)OCC(C)C)cc(OC)c1OC (stereo not drawn),-2.1%,10.0%,-3.0%,11.9µM*,-2.9%,-8.4%
O=C(Cc1ccsc1)Nc1ccccc1F,8.8%,0.3%,-1.0%,26.7µM*,-1.1%,?
O=C(CSc1nc2ccccc2c(=O)n1CC1CCCO1)NCc1ccc2c(c1)OCO2 (stereo not drawn),-7.7%,-5.9%,-3.5%,26.7µM*,-1.9%,-19.6%
O=S(=O)(O)c1ccc(SCc2ccccc2)nc1,/,-23.5%,/,21.2µM*,/,?
COc1cc2c(cc1OC)C(/C=C/c1ccc(OC)c(OC)c1OC)=NCC2,/,/,/,/,/,50.1µM*
CCCCCCCCSc1nnc2[nH]c(=O)cc(N)n12,1.4%,-4.0%,-6.4%,3.36µM*,0.5%,?
O=C(N=Nc1c(O)[nH]c2ccccc12)c1cccc(S(=O)(=O)Nc2ccccc2Cl)c1,-4.6%,-0.3%,4.7%,29.9µM*,-2.7%,-21.9%
Cc1ccccc1NN=Nc1nc2c([nH]1)c(=O)n(C)c(=O)n2C,-6.3%,-3.3%,-2.7%,?,0.1%,-18.2%
Cc1cc(C)[n+](-c2ccc(Oc3ccccc3)c(S(=O)(=O)[O-])c2)[nH]1,3.3%,/,-6.0%,26.7µM*,3.4%,?
FC(F)(F)C(F)(F)C(F)(F)C(F)(F)C(F)(F)C(F)(F)C(F)(F)C(F)(F)Br,/,-9.0%,-17.7%,/,/,-10.0%
Cc1nc2ccccc2c2c(N)c3ccccc3n12,1.6%,?,-5.2%,11.9µM*,-0.5%,?
CN(C)[C@@H]1C(=O)C(C(N)=O)=C(O)[C@]2(O)C(=O)C3=C(O)c4c(O)ccc(Cl)c4[C@H](O)[C@H]3C[C@@H]12,/,-9.2%,0.4%[21.4 µM],/,/,?
COc1ccc(NC(=O)c2cc(C)nc3c2c(C)nn3-c2ccc(C)cc2)cc1OC,/,-11.4%,0.1%,/,/,-9.3%
CCOC(=O)C1Nc2ccccc2C2C(O)C(O)CC12 (stereo not drawn),/,-8.8%,/,37.7µM*,/,-21.2%
O=C(NCc1ccccc1)c1ccc(-c2ccccc2C(F)(F)F)o1,?,-8.6%,-0.9%[88.6 µM],-5.1%,17.9%,112µM*!
Cc1nc2ccc(NC(=O)c3ccc(Cl)c([N+](=O)[O-])c3)cc2s1,2.6%,-2.8%,2.1%,-3.2%,-6.2%,7.4%
